Screening data: PubChem BioAssay, National Center for Advancing Translational Sciences (NCATS)
A549 tox: Nrf2 qHTS screen for inhibitors: counterscreen for cytotoxicity; A549 ARE-Fluc cells, CellTiter-Fluor viability, 18-24 h; Potency, µM (doses to about 46 µM), without a hit: at the highest dose activity change, negative = cytotoxicity, hits mostly inhibitors; 0.16% of 390,000 active; AID 504648, 2011; also: % is scaled to controls: 0 for no effect and ±100 for the full control effect
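Cytotoxicity counterscreen: CellTiter-Fluor fluorescence was measured in A549 ARE_Fluc cells after 18-24 h of compound exposure in a concentration series. The subsequent BugLite luminescent read reports ARE-luciferase activity.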
Nrf2 ARE act: qHTS of Nrf2 Activators; Potency, µM (top dose mostly 46.1 µM), without a hit: at the highest dose activation, actives largely listed as activators; AREc32 ARE-luciferase reporter (MCF7-derived line), luminescence, 24 h; 0.31% of 410,000 active; also: % of control where 0% means no effect; nearly all actives have a fitted effect of over 65% in size
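For detection, Steady-Glo was added and plates sat 30 min at RT; before that, AREc32_Fluc cells grown overnight in OPTI-MEM/5% FBS had been treated with 23 nL compound for 24 hr at 37 deg C.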
Nrf2 inh: Nrf2 qHTS screen for inhibitors. Potency, µM (top dose mostly 46 µM), without a hit: top-dose activity change, negative = inhibition, hits mostly inhibitors. AID 504444, 2011. A549 ARE-Fluc reporter, luciferase luminescence, 18-24 h. 2.1% of 360,000 active; also: % is scaled to controls: 0 for no effect and ±100 for the full control effect; nearly all actives have a fitted effect of over 60% in size
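A549 ARE_Fluc cells, 5000/well, 5% FBS OPTI-MEM; compounds in dose-response, 18-24 h at 37 °C/5% CO2; CellTiter-Fluor viability read (Ex 405/Em 525), then BugLite luciferase luminescence = Nrf2 activity.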
HepG2 viability: qHTS for Inhibitors of TGF-b: Cytotox Counterscreen; HepG2 CAGA-GFP viability, ATP luminescence, 18 h; Potency, µM (titrated, usually from 46.1 µM), for the others: top-dose activity change, negative = cytotoxicity, most hits filed as cytotoxic; 0.76% of 410,000 active; AID 588856, 2011
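CellTiter-Glo luminescence gave cytotoxicity after 18 hours at 37 degrees C. The cells were HepG2 CAGA-GFP in 1% FBS DMEM, stimulated with 500 pg/mL TGF-beta after compound addition. %Activity was normalised to no-cell wells (complete cell-killing) and DMSO (no toxicity), and curves were fitted and classified.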
TGFb inhibitor: qHTS for Inhibitors of TGF-b. HepG2 CAGA-GFP TGF-b/SMAD3 reporter, GFP fluorescence, 18 h; TGF-beta stimulated, 500 pg/mL final. Potency, µM (doses to about 46.1 µM), without a hit: at the top dose activity, negative = inhibition, usual class: inhibitors. 1.2% of 410,000 active; also: % is scaled to controls: 0 for no effect and ±100 for the full control effect; nearly all actives have a fitted effect of over 65% in size
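Inhibition of TGF-beta-driven CAGA-GFP reporter expression in HEPG2 cells is measured by cellular GFP fluorescence after 18 h stimulation with 500 pg/mL recombinant TGF-beta in 1% FBS medium at 37 degrees C.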
* hit, by the source's call; u = inconclusive; x = no result given. This is a sample that favours compounds with a hit; in the whole collection about 3.6% have one here. Calls follow the shape of the dose curve; as a rule, active = well fitted curve in the direction sought with a large enough effect; inconclusive = small, poorly fitted or top-dose-only effect, or another doubt; inactive = no such curve, though single readings can be large; an effect the other way counts as inactive or inconclusive. Potency is read from the fitted curve at half-maximal effect.

SMILES	A549 tox	Nrf2 ARE act	Nrf2 inh	HepG2 viability	TGFb inhibitor
Cc1nn(Cc2ccc(F)cc2)c2sc(C(=O)Nc3ccc(N4CCOCC4)cc3N3CCOCC3)cc12	-2%	3%	15µM*	-29%	-6%
O=C(CCC1N=C2c3ccccc3N=C(SCc3cccc(Cl)c3)N2C1=O)NCc1cccs1 (stereo unspecified)	u	4%	x	-10%	17%
Cc1ccccc1Nc1c(-c2cccnc2)nc2cccc(C)n12	-11%	8%	u	-14%	u
Cc1noc(C)c1C(=O)OCC(=O)Nc1cccc(S(=O)(=O)N(C)C)c1	-1%	-1%	u	4%	-11%
O=C(COc1ccccc1)N/N=C/c1ccc([N+](=O)[O-])o1	u	10%	13µM*	11µM*	11µM*
O=C(Nc1cc(Cl)ccc1O)c1cc(-c2ccc3c(c2)OCO3)on1	0%	8%	11%	-22%	-3%
NC(=O)CC(NC(=O)c1ccccc1)c1ccc(N2CCN(c3ccccc3)CC2)c([N+](=O)[O-])c1 (stereo unspecified)	-5%	-1%	u	-11%	-35%
CC1(C)CC(N=c2cc(-c3ccccc3)oc3ccc(Cl)cc23)CC(C)(C)N1	-13%	-3%	-13%	16µM*	u
Cc1[nH]n(-c2ccc([N+](=O)[O-])cc2)c(=O)c1/C=N/N1CCOCC1	-1%	5%	u	1.4µM*	2%
CCn1c(C)cc(C(=O)COC(=O)c2ccccc2[N+](=O)[O-])c1C	-1%	-3%	0.73µM*	-1%	-2%
C=C(C)CNC(=S)N/N=C/c1ccco1	-1%	11µM*	9%	-9%	-10%
COc1ccc(OCC(=O)NNc2c3ccccc3nc3ccccc23)cc1	u	-1%	21µM*	-18%	u
O=C(c1ccc(N2CCN(C(=O)c3ccc(F)c(F)c3)CC2)cc1)c1cccc(F)c1	-15%	0%	16µM*	-8%	u
COCCN1C(=O)C(CC(=O)Nc2ccc(C(C)=O)cc2)SC1=Nc1ccccc1 (stereo unspecified)	-2%	6%	-6%	9%	-3%
Cc1ccccc1Nc1sc(C(=O)c2ccccc2)c(N)c1C(=O)NCc1ccc(Cl)cc1	u	0%	x	-82%	u
Cc1cc(Br)cc2c1N(Cc1ccccc1OC(C)C)C(=O)C2=O	-1%	-2%	-31%	10µM*	x
COc1ccc(C)cc1NC(=O)NC1CC(=O)N(c2ccc3c(c2)OCCO3)C1 (stereo unspecified)	x	-1%	x	11µM*	-21%
COc1ccccc1C1CC(c2cccs2)=Nc2ccccc2S1 (stereo unspecified)	0%	18µM*	16%	6%	u
Cc1nn(CC(=O)NCC2CCCO2)c(C)c1[N+](=O)[O-] (stereo unspecified)	0%	1%	0%	7%	-4%
Cc1nc(-c2coc3cc(OCC(=O)O)ccc3c2=O)cs1	-9%	-3%	u	-41%	-12%
O=C(C=Cc1ccccc1O)c1ccccc1O	-1%	14µM*	5%	22µM*	u
CCOC(=O)c1c(CSc2ccc(CC)cc2)oc2ccc(O)c(CN(C)C)c12	0%	0%	9%	22µM*	u
COc1ccccc1CNS(=O)(=O)c1ccc(-c2cnc(C3CC3)o2)cc1	1%	3%	-5%	29%	11µM*
Brc1ccc2[nH]c3c(N4CCc5ccccc5C4)ncnc3c2c1	-13%	3%	9.2µM*	-73%	-15%
CCCc1nc2c(=O)n(C)c(=O)nc-2n(C)n1	6.5µM*	-3%	23µM*	1.1µM*	1.1µM*
SMILES	A549 tox	Nrf2 ARE act	Nrf2 inh	HepG2 viability	TGFb inhibitor
COC(=O)C1=C(C)N(Cc2ccccc2)C(=S)N[C@H]1c1ccc(Br)cc1	8%	-1%	u	-1%	13µM*
O=C(Nc1cccn2ncnc12)C(F)(F)F	7%	0%	5%	6%	3%
O=C(Nc1cc(Cl)ccc1F)c1ccc(-n2cncn2)c([N+](=O)[O-])c1	-3%	2%	u	2%	8%
CCc1nc(SCC(=O)Nc2cc(OC)ccc2OC)c2c(C)c(C)sc2n1	-22%	0%	15µM*	-24%	-28%
CCN1C(=O)/C(=C2/C=Cc3cc(C)ccc3N2CC)N(C)C1=S	23µM*	0%	u	4%	-5%
CCc1ccc(/C=C/C(=O)C2C(=O)c3ccccc3C2=O)cc1	-30%	2%	u	-34%	0%
CN(C1=C(N2CCOCC2)C(=O)c2ccccc2C1=O)c1ccccc1	-16%	3%	0%	-2%	10µM*
COc1ccc(/C=N/Nc2nc(-c3cccnc3)nc3ccccc23)cc1OC	2%	3%	13%	-12%	-7%
CNC(=O)CNC(=O)Nc1ccc(C)cc1	10%	-1%	12%	-5%	-3%
CCN(CC)S(=O)(=O)c1ccc(N2CCOCC2)c(NC(=O)CN2C(=O)NC3(CCCC3)C2=O)c1	-2%	0%	-3%	12%	7%
Cc1ccc(S(=O)(=O)c2nc(NN(C)C)sc2Cl)cc1	-18%	0%	23µM*	1%	8%
O=S(=O)(c1ccc(NC(=S)N2CCN(c3ccccc3F)CC2)cc1)N1CCOCC1	-3%	-1%	13µM*	-2%	4%
CCN(CC)C(=O)Oc1ccc(Cl)c2ccccc12	-2%	1%	7%	-6%	0%
COC(=O)[C@@]1(Cc2ccc(OC)cc2)[C@H]2c3cc(C(=O)N4CCCC4)n(CCc4c[nH]c5ccccc45)c3C[C@H]2CN1C(=O)c1ccccc1	x	1%	x	x	x
CCc1ccc(N2CC(C(=O)NCc3ccc4c(c3)OCO4)CC2=O)cc1 (stereo unspecified)	0%	0%	5%	-1%	-13%
COc1ccc(C(=O)C[n+]2ccc(N(C)C)cc2)cc1	-11%	-1%	21µM*	17%	-1%
O=C1C(Cl)=C(N2CCC(C(=O)O)CC2)C(=O)c2ccccc21	-13%	u	-9%	-75%	u
Cc1ccc(NC(=O)c2ccoc2C)cc1C	-3%	4%	u	-42%	-11%
